Compounds with a hit are over-represented: about 4.2% of the library has one in this group of screens.
FBA Mtb inh: Mtb fructose-bisphosphate aldolase inhibition | P9WQA3 | purified M. tuberculosis FBA, fluorescence read-out | inhibition, % at 1 µM | 360,000 compounds, 2.3% hits; in the data active means inhibition above about 27%
Target sequence (P9WQA3 whole entry, looked up): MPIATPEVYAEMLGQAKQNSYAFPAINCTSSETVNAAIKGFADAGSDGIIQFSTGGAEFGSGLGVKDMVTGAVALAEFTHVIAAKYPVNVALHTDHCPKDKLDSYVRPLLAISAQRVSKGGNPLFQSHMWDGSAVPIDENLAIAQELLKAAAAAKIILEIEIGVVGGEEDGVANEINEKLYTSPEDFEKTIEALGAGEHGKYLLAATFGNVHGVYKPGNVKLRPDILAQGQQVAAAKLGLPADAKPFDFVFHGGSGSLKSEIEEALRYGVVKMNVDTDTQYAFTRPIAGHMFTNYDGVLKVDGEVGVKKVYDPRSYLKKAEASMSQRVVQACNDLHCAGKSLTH
GDH-TPI counter-1: inhibits GDH-TPI coupling enzymes, artifact for Mtb FBA screen; GDH-TPI coupled enzyme counterscreen, NADH absorbance; 360,000 compounds, 1.2% hits; inhibition, % at 4.8 µM; AID 588335
RecA intein inh: blocks M. tuberculosis RecA intein splicing; P9WHJ3; cell-free RecA intein splicing, fluorescence; inhibition, % (test concentration not listed); 290,000 compounds, 0.75% hits; in the data active means inhibition above about 30%
CCHFV vOTU inh: blocks the CCHF virus ovarian tumor domain protease; CCHFV vOTU protease, Pep-AMC fluorescence; inhibition, % at 11.5 µM; 370,000 compounds, 0.55% hits
Mtb FBA inh conf: confirmation of M. tuberculosis fructose-bisphosphate aldolase inhibitors; shares compounds with FBA Mtb inh; purified M. tuberculosis FBA, fluorescence read-out; inhibition, % at 1 µM; 5,600 compounds, 78% hits; AID 651616; in the data active means inhibition above about 27%
GDH-TPI counter-2: counter-screen for M. tuberculosis FBA inhibitors: GDH-TPI coupled enzyme inhibition; 5,600 compounds, 81% hits; AID 652141; inhibition, % at 1 µM; GDH-TPI coupled enzyme counterscreen, fluorescence; shares compounds with FBA Mtb inh; in the data active means inhibition above about 10%
Hits are given with their value; . = inactive; / = no result given; + = active, no number. Unless noted, no stated cut-off is given here; in the data, active means inhibition above about 30%; inactive means the rest.

SMILES | FBA Mtb inh | GDH-TPI counter-1 | RecA intein inh | CCHFV vOTU inh | Mtb FBA inh conf | GDH-TPI counter-2
CCNC(=O)/C(C#N)=C/c1c(N2CCN(C)CC2)nc2c(C)cccn2c1=O | 58.7 | . | . | . | 96.2 | 73.0
Clc1cccc(Cl)c1/C=N\Nc1nccs1 | . | . | . | . | / | /
Cc1cc(C)c2cc(C#N)c(N3CCCC3)nc2c1 | 36 | . | / | . | . | .
CCc1cc(=O)oc2cc(C)cc(OCC(=O)NCC(O)c3ccccc3)c12 (stereo not given) | 56 | . | . | . | 198 | 168
N=c1c(C(=O)NC2CCCCC2)cc2c(=O)n3ccccc3nc2n1CCc1ccccc1 | 47 | . | . | . | . | .
CC1(C)CCC[C@]2(C)[C@H]3CC(=O)O[C@]3(C)CC[C@@H]12 | 91 | . | . | . | 197 | 147
Cc1cc(OCC(=O)NC(Cc2ccc(Cl)cc2)C(=O)O)c2c3c(c(=O)oc2c1)CCCC3 (stereo not given) | 70 | . | / | . | . | .
C[C@H](CO)N1C[C@H](C)[C@@H](CN(C)C(=O)NC2CCCCC2)Oc2ccc(NC(=O)CCC(F)(F)F)cc2C1=O | 76 | . | / | . | . | .
CCN(CC)CCN(Cc1cc2cc3c(cc2[nH]c1=O)OCO3)C(=S)NCCCN(C)C | 35.2 | . | . | . | 30.1 | 27.8
Cc1ccc(CC2(c3ccccc3)NC(=O)NC2=O)cc1 (stereo not given) | . | . | / | . | / | /
Cc1ccc2nc(N3CCN(C(=O)CCCC(=O)O)CC3)nc(-c3ccccc3)c2c1 | 32 | . | . | . | 73 | 38
Cn1cc(-c2cccc(C(F)(F)F)c2)cc(C#N)c1=O | 45.6 | . | . | . | 93.9 | 61.8
CCCCc1ccc(NC(=O)CN(C)CC(=O)Nc2ccccc2Cl)cc1 | . | . | . | . | / | /
OC(c1ccc(Cl)c(F)c1)c1ncc(-c2ccccc2C(F)(F)F)[nH]1 (stereo not given) | . | . | / | . | / | /
Cc1cc(=O)oc2c(C)c(OC(C)C(=O)NCCN3CCOCC3)ccc12 (stereo not given) | . | . | . | . | / | /
Cc1cc(C)cc(Oc2coc3cc(OC(=O)c4cccnc4)ccc3c2=O)c1 | 32 | . | . | . | 47 | 36
COCc1cc(=O)n2[nH]c(-c3ccc(C)cc3)cc2n1 | 35 | . | . | . | 152 | 108
Cc1cc(NS(=O)(=O)c2ccc(NC(=O)Cc3ccc(Cl)c(Cl)c3)cc2)on1 | / | / | / | . | / | /
CCc1cc(=O)oc2cc(C)cc(OC(C)C(=O)NCC(O)c3ccccc3)c12 (stereo not given) | 59 | . | . | . | + | +
COc1ccc(NC(=O)C2(C)Cc3c(-c4ccc5c(c4)OCO5)ccnc3O2)cn1 (stereo not given) | 42.2 | . | / | . | 168.6 | 123.8
CCOC(=O)N1CCN(C(=O)C[C@H]2C[C@@]3(C(=O)OC)C(=C[C@H](COCc4ccccc4)O[C@@H]3C)N(Cc3ccccc3)C2=O)CC1 | / | / | / | . | / | /
N#Cc1cc([N+](=O)[O-])ccc1NC(=O)CSc1n[nH]c(=O)[nH]c1=O | . | . | / | . | / | /
COc1ccc(-n2c(N)c(C(=O)NCC3CCCO3)c3nc4ccccc4nc32)c(OC)c1 (stereo not given) | 104 | . | . | . | 73 | 71
Cc1cc(OCC(=O)NCc2ccncc2)c2c(C)c(C)c(=O)oc2c1 | . | . | . | . | / | /
Cc1ccc(OCCC(=O)N(CCC(C)C)c2c(N)n(Cc3ccccc3)c(=O)[nH]c2=O)cc1 | . | . | . | / | / | /
SMILES | FBA Mtb inh | GDH-TPI counter-1 | RecA intein inh | CCHFV vOTU inh | Mtb FBA inh conf | GDH-TPI counter-2
Cc1noc2ncnc(Sc3ccc(Cl)cc3)c12 | . | . | . | . | / | /
CCCCC(CC)Cn1c(N)c(C#N)c2nc3ccccc3nc21 (stereo not given) | 50.1 | . | . | . | . | .
Cc1ccc(CNc2nc(C)nc3sc4c(c23)CCC4)cc1 | . | . | . | . | / | /
CCOC(=O)[C@]12CCCC=C1N(CCCOC)C(=O)[C@@H]2CC(=O)N1CCC(c2ccccc2)CC1 | / | / | / | . | / | /
O=c1cc(CCl)[nH]c2nc3ccccc3n12 | 47.2 | . | . | . | 169.0 | 112.2
CCCOc1ccc(-c2nnc(-c3ccco3)o2)cc1 | 60.1 | . | . | . | 50.4 | 36.2
O=C(COC(=O)C1CCCCC1)Nc1cccc(Br)c1 | . | . | / | . | / | /
Cc1ccccc1NC(=O)CCCNC(=O)c1ccc(Cl)cc1 | . | . | . | . | / | /
Cc1cc(OCc2ccc([N+](=O)[O-])cc2)c2c3c(c(=O)oc2c1)CCCC3 | . | . | . | . | / | /
O=C(NCCS(=O)(=O)N1CCN(c2ccccc2F)CC1)c1cccc(Br)c1 | . | . | . | . | / | /
COc1ccccc1N=Cc1c(C)c(C#N)c2[nH]c3ccccc3n2c1=O | . | . | . | . | / | /
COc1ccc(CCNC(=O)C2CCN(C(=O)c3ccccc3C)CC2)cc1 | 49 | . | . | . | . | .
Nc1ccc2nc3n(c(=O)c2c1)CCC3 | 110 | . | . | . | . | .
Cn1ncn2c(=O)c3c(nc12)-c1ccccc1CC31CCCC1 | 44 | . | . | . | + | +
CCCc1nc2oc3c(NCC(C)O)ncnc3c2c2c1CCCC2 (stereo not given) | 36.1 | . | . | . | 68.0 | 45.0
O=C1C=CC(O)C2(CO)OC12 (stereo not given) | . | . | / | . | / | /
CCOC(=O)c1c(N)n(-c2ccc(N)cc2)c2nc3ccccc3nc12 | . | . | . | . | / | /
COc1cccc(CC(NC(C)=O)C(=O)NC2CCN(c3nc(C)cc(C)c3C#N)CC2)c1 (stereo not given) | 29 | . | . | . | 58 | 52
CCn1cc(-c2ccnc3cc(C(=O)O)nn23)c(C)n1 | 84 | . | . | . | 76 | 58
Cc1ccc(-n2nc3ccc(N)cc3n2)cc1 | 64 | . | . | . | 39 | 23
Clc1ccccc1C1=CC(c2ccco2)n2ncnc2N1 (stereo not given) | 35 | . | . | . | 156 | 126
CCCNC(=O)C1(O)c2cc(Br)ccc2NC(=O)N1c1ccc(Cl)cc1 (stereo not given) | . | . | . | . | / | /
O=C(OC12CCCN(C1)/C(=C/c1ccncc1)C2)c1ccc(Cl)cc1 (stereo not given) | / | / | / | . | / | /
COc1ccc(-c2cc(C(F)(F)F)c(C#N)c(SCC(=O)O)n2)cc1 | . | . | / | . | / | /
CC(=O)Nc1cccc(NC(=O)Cc2cccs2)c1 | . | . | . | . | / | /
COCCCNC(=O)/C(C#N)=C/c1c(N2CCN(c3cccc(Cl)c3)CC2)nc2c(C)cccn2c1=O | 54.4 | . | . | . | 146.5 | 120.3
CCNC(=S)Nc1ccc2c(c1)c(=O)n(C)n2Cc1cccc(C(F)(F)F)c1 | 80.5 | . | / | . | 190.1 | 149.7
